# Laboratory results: PubChem BioAssay
# Calls of active or inactive are those of the source.
# Columns and labels:
# Albumin (Bos taurus) = Albumin (Bos taurus) (UniProt P02769); assay: bovine serum albumin binders on microarray, profiling panel, artefact control for SMM control protein annotation, biochemical, small-molecule microarray, Alexa647 label, 635/667 nm fluorescence (AID 1118); settings: BSA-A647 binding, fluorescence 635 nm, higher = more signal;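 also: score merges 667 nm emission intensity and signal-to-noise per printed compound spot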
# Sequence of Albumin (Bos taurus) (P02769 whole entry, looked up): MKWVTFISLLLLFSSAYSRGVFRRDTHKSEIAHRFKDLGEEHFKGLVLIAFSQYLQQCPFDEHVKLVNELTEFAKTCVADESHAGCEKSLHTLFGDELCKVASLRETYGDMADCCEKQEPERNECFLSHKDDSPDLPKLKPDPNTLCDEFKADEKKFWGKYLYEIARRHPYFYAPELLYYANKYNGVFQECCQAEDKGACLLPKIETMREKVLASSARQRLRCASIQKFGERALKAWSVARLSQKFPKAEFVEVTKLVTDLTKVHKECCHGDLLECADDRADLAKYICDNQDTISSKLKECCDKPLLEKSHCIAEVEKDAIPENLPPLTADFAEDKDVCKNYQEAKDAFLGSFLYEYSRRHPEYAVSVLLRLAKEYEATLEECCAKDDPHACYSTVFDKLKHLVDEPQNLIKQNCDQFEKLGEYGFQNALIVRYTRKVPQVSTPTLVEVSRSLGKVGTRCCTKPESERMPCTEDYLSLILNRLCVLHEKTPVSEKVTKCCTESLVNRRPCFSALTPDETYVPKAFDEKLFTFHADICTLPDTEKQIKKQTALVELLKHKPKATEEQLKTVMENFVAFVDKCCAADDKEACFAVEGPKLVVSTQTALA
# [1] = small-molecule microarray binders of probe aXIP, primary screen, biochemical, NeuroSMM set, 635/667 nm fluorescence (AID 1119); settings: higher = more signal, called active from +8 up or from −8 down;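 also: probe is the protein aXip251-270 applied at 1 µg/mL to compound-printed slides; binding of probe to printed compounds measured as 667 nm fluorescence plus signal to noise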
# [2] = small-molecule binders of probe aNOTCH3, primary screen, biochemical, small-molecule microarray, 635/667 nm fluorescence (AID 1120); settings: higher = more signal;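 also: probe is a biotin-tagged antibody raised against NOTCH3 rather than NOTCH3 protein; score merges spot fluorescence near 667 nm with spot signal to noise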
# [3] = small-molecule binders of probe aNOTCH2, primary screen, biochemical, small-molecule microarray, 635/667 nm fluorescence (AID 1121); settings: higher = more signal;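 also: score merges feature fluorescence read at 667 nm with its signal to noise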
# [4] = biological target: Carbonic anhydrase 2 (Homo sapiens) (UniProt P00918); assay: CAII small-molecule binders, profiling panel, biochemical, small-molecule microarray, Alexa647-labelled CAII (AID 1122); settings: CAII-A647 binding fluorescence, higher = more signal
# [5] = COS7 lysate on small-molecule microarray, probe aHis, 635 nm (AID 1123); settings: COS7 cell lysate, fluorescence, higher = more signal;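 also: z-score combines 667nm fluorescence intensity with signal-to-noise per printed compound spot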
# [6] = compound binding in COS7 lysate, probe aLAP1, primary screen, cell lysate, small-molecule microarray (AID 1124); settings: probe aLAP1, fluorescence, higher = more signal;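 also: lysate comes from COS7 cells expressing LAP1 and is applied at 0.3 µg/mL; score merges spot fluorescence near 667 nm with signal-to-noise over triplicate slides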
# Sam68 (KHDRBS1) = assay: Sam68 small-molecule binders, primary screen, biochemical, small-molecule microarray, 635 nm fluorescence (AID 1125); settings: small-molecule microarray binding, higher = more signal;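 also: score merges 667 nm channel intensity with signal to noise over triplicate slides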
# [7] = test system: Chordin-like protein 2 (CHRDL2); assay: CHRDL2 small-molecule binders, primary screen, biochemical, small-molecule microarray, 635 nm fluorescence (AID 1126); settings: small-molecule microarray binding, fluorescence 635 nm; higher = more signal;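 also: printed compound slides probed with Chrdl2 protein at 4 µg/mL for 1 h at 4 C; score merges 667 nm emission intensity with signal to noise over three replicate slides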
# [8] = biological target: Concanavalin-A (Canavalia ensiformis) (UniProt P02866); assay: ConA small-molecule binders, primary screen, artefact control for SMM control protein annotation, biochemical, small-molecule microarray, Alexa647 label, 635 nm (AID 1127); settings: ConA-A647 binding fluorescence, higher = more signal;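 also: z combines 667 nm emission intensity with signal-to-noise across three replicate slides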
# Sequence of Concanavalin-A (Canavalia ensiformis) (P02866 whole entry, looked up): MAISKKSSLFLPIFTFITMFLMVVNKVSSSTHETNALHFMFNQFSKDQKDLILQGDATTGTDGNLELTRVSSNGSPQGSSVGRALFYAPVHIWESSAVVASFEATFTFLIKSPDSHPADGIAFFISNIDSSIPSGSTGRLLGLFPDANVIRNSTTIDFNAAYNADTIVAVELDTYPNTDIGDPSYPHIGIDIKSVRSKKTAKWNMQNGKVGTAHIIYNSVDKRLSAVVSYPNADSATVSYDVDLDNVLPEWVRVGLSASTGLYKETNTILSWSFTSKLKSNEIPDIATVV
Compound,composite z-score (Albumin (Bos taurus)),composite Z-score [1],composite z-score [2],composite z-score [3],composite z-score [4],composite z-score [5],composite z-score [6],composite z-score (Sam68 (KHDRBS1)),composite z-score [7],composite z-score [8]
CN(C)CCCCCCNC(=O)[C@@H]1C[C@@H]2C(=O)N[C@@H](CCCCN)C(=O)N2[C@@H]1c1cccc(OCCO)c1,1.05,7.35 (inactive),1.79,0.72,0.92,2.35,1.2,1.32,1.2,1.24
CC(C)C(=C=CC[C@@H](O)c1ccccc1OCCO)CCO,0.0824,-0.519 (inactive),-0.0311,-0.115,0.374,-0.501,-0.412,0.615,0.0551,0.542
CC(C)(C)OC(=O)CC[C@]12N=C(c3ccc(OCCCO)cc3)O[C@H]1c1ccccc1N(CCS(=O)(=O)c1ccccc1)C2=O,0.0963,1.02 (inactive),0.21,-0.0241,0.422,2.48,0.53,1.3,0.765,1.14
CC(C)C(CO)N1C(=O)[C@@H]2[C@H]3C(=O)OCC=C[C@H]3OC23C=CCN(C(C)C)C(=O)[C@@H]13 (stereo not given in full),-0.457,0.12 (inactive),-0.149,-0.14,-0.0147,-0.312,-0.313,0.239,0.292,-0.529
CC(=O)N1Cc2ccccc2C[C@@]2(COC(c3ccc(OCCCO)cc3)=N2)C1=O,0.707,-0.151 (inactive),0.286,0.16,0.669,2.38,0.16,1.3,0.341,1.15
C=CCNC(=O)[C@H]1[C@@H]2C(=O)O[C@@H](c3ccccc3)[C@@H](c3ccccc3)N2[C@@H](c2ccc(OCCO)cc2)[C@]12C(=O)Nc1ccc(C#CC3=CCCCC3)cc12,0.17,0.0758 (inactive),-0.0933,-0.0703,0.338,0.999,0.272,1.31,0.105,0.994
CCOC(=O)C[C@H]1[C@H](OC(=O)c2cc3ccccc3oc2=O)[C@@H](NC(=O)Cc2ccc(OC)cc2)c2cc(OCCCO)ccc2N1C(=O)c1ccccc1,0.722,0.311 (inactive),-0.0324,-0.0986,0.091,0.386,-0.0727,0.687,0.328,-0.256
C=C(CCCC)C(=O)CC[C@H](OC(C)=O)c1cccc(OCCO)c1,-1.33,-0.126 (inactive),-0.224,-0.205,-0.361,-0.0995,-0.186,-0.11,-1.14,-0.502
COc1ccc(CCN2C(=O)[C@@]3(Cc4ccccc42)c2ccccc2C(=O)N(Cc2ccccc2C(F)(F)F)[C@H]3c2ccc(CO)cc2)cc1,-0.951,0.319 (inactive),-0.0718,-0.193,0.107,0.387,0.184,0.242,0.736,1.13
CCOC(=O)C1=CCC(c2ccc(C)cc2)N(S(=O)(=O)c2ccc(C)cc2)C1 (stereo not given),0.0328,0.798 (inactive),0.037,-0.146,0.251,1.43,-0.347,0.747,0.137,0.995
O=C1NC(=O)C2C1C=CC(C(O)C(c1ccccc1)c1ccccc1)N2Nc1ccc(Cl)cc1Cl (stereo not given),0.766,-0.713 (inactive),0.263,0.0409,0.584,1.84,0.0766,0.993,-0.483,0.788
O=C1c2ccccc2[C@@]2(Cc3ccccc3N(CCN3CCOCC3)C2=O)[C@H](c2ccc(CO)cc2)N1Cc1ccccc1,-0.425,-0.117 (inactive),-0.165,-0.115,0.739,0.733,0.235,-0.419,-0.717,0.203
CCCC[C@@H]1C[C@H]1[C@@H](NC(=O)c1ccco1)c1ccc(Cl)cc1,0.796,-0.0717 (inactive),0.193,-0.0164,0.637,1.99,0.65,1.33,-0.414,1.07
C=CC[C@]1(C(=O)NCCCOC)N=C(c2ccc(OCCCO)cc2)O[C@H]1c1ccccc1N=[N+]=[N-],0.958,0.484 (inactive),0.205,0.0494,0.726,3.06,0.397,1.31,-0.0877,0.982
COCCOC(=O)N1C(=O)[C@@]2(c3ccccc31)[C@H](c1ccc(O)cc1)N1[C@H](c3ccccc3)[C@H](c3ccccc3)OC(=O)[C@H]1[C@@H]2C(=O)NC[C@H](O)c1ccccc1,0.827,0.442 (inactive),0.0888,-0.0513,0.756,1.79,0.506,1.07,-1.04,0.291
COc1ccc(CCNC(=O)[C@@H]2c3ccccc3C(=O)N(C3Cc4ccccc4C3)[C@H]2c2ccc(CO)cc2)cc1,0.397,0.131 (inactive),-0.0725,-0.0907,0.705,2.21,0.0554,0.73,-0.551,0.542
COC(=O)[C@@]1(Cc2ccccc2)[C@H]2c3cc(C(=O)N(C)C)n(CCSCCO)c3C[C@H]2CN1C(=O)c1ccccc1,0.569,0.376 (inactive),0.0893,0.0577,0.801,2.26,-0.154,0.555,-0.25,0.523
CC(C)(C)OC(=O)CC[C@@]1(C(N)=O)N=C(c2ccc(OCCCO)cc2)O[C@@H]1c1ccccc1,0.604,-0.327 (inactive),0.3,0.011,0.758,2.99,0.26,1.3,-0.796,0.722
CC1CC/C=C\[C@H]2OC34C=CCN(c5ccc(Cl)cc5)C(=O)[C@H]3N(CCO)C(=O)[C@]4(C)C2C(=O)O1 (stereo not given in full),-0.0427,-0.0662 (inactive),-0.152,-0.149,0.902,-0.507,0.627,0.409,-0.961,-0.206
NC(=O)[C@@H]1[C@H]2C(=O)O[C@H](c3ccccc3)[C@H](c3ccccc3)N2[C@H](c2ccc(O)cc2)[C@@]12C(=O)Nc1ccc(C#CC3(O)CCCCCC3)cc12,-0.425,0.339 (inactive),-0.15,-0.175,0.792,0.514,-0.107,-0.427,-0.571,-0.107
C=C(CCCC)C(=O)CC[C@@H](OC(=O)c1cccnc1)c1ccc(CO)o1,0.477,-0.261 (inactive),0.205,-0.127,0.618,0.28,0.194,1.31,0.844,1.02
COc1ccc([Si](C)(C)[C@H]2[C@H](CC(=O)N3Cc4ccccc4C[C@H]3CO)O[C@@]3(C(=O)N(Cc4ccc(N5CCC5=O)cc4)c4ccccc43)[C@@H]2C)cc1,0.402,-0.39 (inactive),-0.0014,0.581,0.516,1.51,1.19,1.29,1.4,1.13
O=C(C1N=C(c2ccc(OCCCO)cc2)N(c2ccccc2)O1)N1CCOCC1 (stereo not given),0.709,0.0285 (inactive),0.237,-0.0843,0.557,1.54,0.255,1.32,-0.114,0.488
CC(C)(C)C(=O)N[C@@H](c1ccc(Cl)cc1)[C@]1(C)C[C@H]1C1CCCCC1,0.886,-0.149 (inactive),0.449,0.347,0.505,2.12,0.968,1.29,-0.319,1.19
CN1C(=O)C2C=CC(C(O)c3ccc(-c4ccccc4)s3)N(N(c3ccccc3)c3ccccc3)C2C1=O (stereo not given),0.828,0.81 (inactive),-0.0865,-0.134,0.365,1.69,-0.149,0.749,0.414,1.08
C[C@@]1([C@@H](NC(=O)c2ccccc2)c2ccc(-c3ccccc3)cc2)C[C@H]1C1CCCCC1,0.373,0.309 (inactive),0.106,0.378,-0.137,0.121,-0.0002,-1.66,-1.51,-0.867
COC(=O)[C@@]1(Cc2ccc(OC)cc2)[C@H]2c3cc(C(=O)N4CCCC4)n(Cc4ccsc4Br)c3C[C@H]2CN1C(=O)c1ccccc1,0.885,0.387 (inactive),0.527,-0.0677,0.877,2.83,0.0786,0.374,-0.91,0.496
COCC(=C=CC[C@H](O)c1ccccc1OCCO)C[C@H](O)c1cc(Cl)cc(Cl)c1O,0.384,2.26 (inactive),-0.0077,-0.115,0.351,0.834,0.478,1.24,-0.383,0.689
